Laboratory results from PubChem BioAssay AID430 (Sanford-Burnham Center for Chemical Genomics, 2006).
Screen size: about 63,000 compounds; about 1,100 (1.7%) were called active. The entries come from a sample that favours actives as a whole. Measured potencies and affinities stand elsewhere. Unmarked numbers belong to inactive results. No stated cut-off is given here; in the data, active means cytotoxicity above about 50%; inactive means the rest.

Test: HPDE-C7 pancreatic duct cell viability loss – fluorescence, HTS (AID 430);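 further: cells exposed to compound for 48 hours before viability readout; 0% = vehicle and 100% = reference cytotoxic drug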
Conditions: HPDE-C7 pancreatic duct cells viability, at 10 µM, active compounds read high
Compound CC(=O)c1c(C)nc(-c2ccc3c(c2)OCO3)n1O has a cytotoxicity of -6.2%. With CCOC(=O)CC12CN3CN(C1)CC(CC(=O)OCC)(C3)C2=O the cytotoxicity was -0.6%. For O=C1C(SC(F)(F)C(F)F)=C(C(F)(F)F)OC2C3C=CC(C3)C12 (stereo unspecified), the cytotoxicity was 3.6%. Work on Cc1ccc(-c2cc(C(=O)N3CCOCC3)c3ccccc3n2)cc1 yielded a cytotoxicity of -8.5%. Compound N#Cc1c(N)oc(-c2ccccc2)c1-c1ccccc1 has a cytotoxicity of -7.1%. CCN(CC)CCCNC(=O)Cn1ncc2c(=O)oc3ccc(C)cc3c21 showed a cytotoxicity of 1.6%. In the case of Cc1c(C(=O)OCC2CCCO2)[nH]c2c1C(=O)CC(c1ccco1)C2 (stereo unspecified), the cytotoxicity is reported as 62.4% (active). With COc1cccc(N2CCN(Cc3coc4c(Cl)cc(Cl)cc4c3=O)CC2)c1 the cytotoxicity was 61.8% (active). Compound COc1ccc(CNC(=O)CSc2nnc(C)s2)cc1 has a cytotoxicity of -6.3%. With COc1ccc(-n2c(SCCC#N)nnc2-c2cc(Cl)ccc2OC)cc1Cl the cytotoxicity was 50.2% (active). Nc1nnc(-c2ccco2)s1 gave a cytotoxicity of -4.3%. Work on CCSc1nnc(NC(=O)NC(CC)(C(F)(F)F)C(F)(F)F)s1 yielded a cytotoxicity of 14.7%. CCC(C)SCc1nc2ccccc2[nH]1 (stereo unspecified) gave a cytotoxicity of -5.4%. In the case of CCCCOc1ccc(-c2c(C#N)c(N)nc(SCC(N)=O)c2C#N)cc1, the cytotoxicity is reported as 82.5% (active). c1csc(-c2nn[nH]n2)c1 gave a cytotoxicity of -3.1%. COC(=O)CSc1nc(-c2cccs2)ccc1C#N showed a cytotoxicity of 29.9%. With C=CCn1c(C)cc(C(=O)CSc2nnc(NCc3ccccc3)s2)c1C the cytotoxicity was 52.9% (active). CCCn1c(C)nc2c(c1=O)c1nc3ccccc3nc1n2CCC1=CCCCC1 showed a cytotoxicity of -0.4%. For COC(=O)c1ccc(OCC(=O)Nc2nn(-c3ccccc3)nc2C(N)=O)cc1, the cytotoxicity was 51.8% (active). For COC(=O)c1ccccc1NC(=O)Cn1c(-c2nonc2N)nc2ccccc21, the cytotoxicity was 47%. O=C(NCc1ccco1)C1OCCc2ccccc21 (stereo unspecified) showed a cytotoxicity of -15.1%. With COC(=O)c1ccc(OCC(O)Cn2nnc3ccccc32)cc1 (stereo unspecified) the cytotoxicity was 3.4%. With CC(C)CCNC(=O)c1cccc(Cl)c1 the cytotoxicity was 1.2%. COc1ccc(S(=O)(=O)N(CC(=O)O)c2ccc(C)cc2)cc1 showed a cytotoxicity of -20.8%. For O=C(Nc1ccc(Cc2ccncc2)cc1)C1CC1, the cytotoxicity was -38.5%. COc1ccc(OC)c(-c2cc(C(=O)NCCCn3ccnc3)no2)c1 gave a cytotoxicity of 32.2%.
